This is a sample that favours compounds with a hit; in the whole collection about 4.3% have one here.
Giardia killer = kills Giardia lamblia. 340,000 tested, 0.15% active. Giardia lamblia trophozoite viability. AID 540267. activity change, % at 7.66 µM, hits read low; in the data active = activity change below about -80%; inconclusive = between about -30% and that limit;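 also: parasites exposed to compound for two days anaerobically before the ATP read; % is scaled to controls: 0 for no effect and ±100 for the full control effect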
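Trophozoite viability was measured as ATP-dependent luminescence, read 15-30 min after reagent addition. Before that, parasites at 100 cells/well were exposed to compounds for 48 h, anaerobically, at 37 deg C.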
MCF10A rereplic = inducers of DNA re-replication in MCF 10A breast cells | MCF 10A DNA re-replication, Hoechst nuclear intensity, 48 h | AID 624296 | Potency, µM (highest dose often 46.1 µM), without a hit: at the highest dose activity, positive = re-replication, actives largely listed as activators | 350,000 tested, 2.9% active; also: potency is read from the fitted curve at half-maximal effect; % of control where 0% means no effect; nearly all actives have a fitted effect of over 50% in size
uPA surface inh = blocks generation of uPA at the cell surface | cell surface uPA generation assay, qHTS | 330,000 tested, 0.31% active | Potency, µM (series often up to 38.3 µM), inactives show at the highest dose activity change, negative = inhibition, actives largely listed as inhibitors | AID 540303; active = well fitted inhibition curve with a large enough effect; inconclusive = small, poorly fitted or top-dose-only effect; inactive = no such curve, though single readings can be large or run the other way; tested in mouse RAW 264.7 cells; also: potency is read from the fitted curve at half-maximal effect; % is scaled to controls: 0 for no effect and ±100 for the full control effect; nearly all actives have a fitted effect of over 55% in size
SW480 rereplic = inducers of DNA re-replication in SW480 colon cancer cells; 340,000 tested, 1.8% active; Potency, µM (highest dose often 46.1 µM), inactives show at the highest dose re-replication activation, hits mostly activators; AID 624297; SW480 DNA re-replication, Hoechst DNA content imaging, 48 h; also: potency is read from the fitted curve at half-maximal effect; % of control where 0% means no effect; nearly all actives have a fitted effect of over 55% in size
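Image-based read-out: total Hoechst fluorescence of nuclei (405 nm excitation, 500-530 nm emission), with hits raising the fraction of high-intensity nuclei. SW480 colon cells incubated 48 hr with compounds at 37 C.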
* = called active by the depositor; u = inconclusive; x = not tested or not shown; [ ] = dose if it differs, or a comment. Unless noted, calls follow the shape of the dose curve; as a rule, active = well fitted activation curve with a large enough effect; inconclusive = small, poorly fitted or top-dose-only effect; inactive = no such curve, though single readings can be large or run the other way.

SMILES	Giardia killer	MCF10A rereplic	uPA surface inh	SW480 rereplic
CC(C)[C@H](NC(=O)c1ccc([N+](=O)[O-])cc1Cl)C(=O)N1CCN(C/C=C/c2ccccc2)CC1	-17	5%	-16%	25%
COc1cccc(CC(=O)Nc2ccc(F)c(S(=O)(=O)N3CCOCC3)c2)c1	-4	-3%	0%	u
CCOC(=O)c1c(C)c(/C=N/Nc2ccccc2)n(C)c1C	7	12µM*	3%	30%
Cc1ccc(-c2csc(NC(=O)c3ccc4c(=O)n5c(nc4c3)CCCCC5)n2)cc1	17	u	-1%	x
CC(C)C(NC(=O)CSc1ccc(Cl)cc1)C(C)C	0	26µM*	-1%	-1%
CCOC(=O)c1c(-c2ccc(C)o2)csc1NC(=O)CN1CCCCC1	-4	23µM*	-10%	1%
Cc1ccc(C)c(-c2nnc(NC(=O)c3ccc([N+](=O)[O-])o3)o2)c1	-85*	u	-15%	u
O=C(Nc1ccc(Oc2cccnc2)cc1)C1CCN(Cc2cc(Cl)ccc2O)CC1	-2	u	2%	-4%
COc1cc2c(c(OC)c1OC)-c1ccc(SC)c(=O)cc1C(NC(=O)C(F)(F)F)CC2 (centres undefined)	4	u	-13%	0.021µM*
Cc1cc(C)c2c(N)c(C(=O)Nc3nccs3)sc2n1	u	u	-11%	u
CCOC(=O)Nc1ccc2c(c1)N(C(=O)CN(CC)CC)c1ccccc1CC2	-14	-3%	-8%	u
COc1cc(CNC(C)c2ccccc2)cc(Br)c1OCc1ccccc1 (centres undefined)	-17	u	0%	23µM*
CCOc1cc(/C=N/Nc2nnc(C)n2N)ccc1OC(C)=O	-7	18µM*	-17%	18%
O=C(Nc1ccc2nc(-c3ccccn3)c(-c3ccccn3)nc2c1)N1CCCC1	-13	x	x	x
Cc1cc(NC(=O)/C=C/c2ccccc2Cl)n(-c2nc3ccccc3[nH]2)n1	-21	16µM*	-2%	u
COc1ccc(CCNC(=O)CCCc2ccccc2)cc1OC	6	2%	3%	4%
COc1cc(/C=C2\CC/C(=C\c3cc(OC)c(OC)c(OC)c3)C2=O)cc(OC)c1OC	22	5.8µM*	8%	u
Cc1ccc(Oc2ccc(S(=O)(=O)NCC(C)(C)N3CCOCC3)cc2)cc1	3	21µM*	-4%	-11%
COc1cc(/C=N/NC(=O)c2cncc(Br)c2)cc([N+](=O)[O-])c1O	-24	1%	-5%	4.1µM*
CCOC(=O)c1sc2nc3c(SCC(=O)O)cc(C(=O)c4ccccc4O)cn3c(=O)c2c1C	-27	1%	-2%	16%
CCOc1cc2c3c(c1)C1(Nc4ccccc4S1)C(=O)N3C(C)(C)CC2C (centres undefined)	3	21µM*	0%	u
N#Cc1ccc(C(=O)N2CCC3CC2c2cc(-c4ccc(F)cc4)ccc23)cc1 (centres undefined)	-10	-16%	-6%	-2%
CC(C)(C)c1ccc(/C=N/OCC(=O)NCc2ccc(F)cc2)cc1	1	u	5%	21µM*
CC1=CC(C)(C)Nc2ccc(OC(=O)C(C)N3C(=O)c4ccccc4C3=O)cc21 (centres undefined)	3	u	4%	3.7µM*
O=C1NC(=S)S/C1=C\c1ccc(SCc2ccco2)o1	5	-10%	u	-2%
SMILES	Giardia killer	MCF10A rereplic	uPA surface inh	SW480 rereplic
CNc1ccc(Br)cc(C(=O)/C=C/c2ccc(OC)cc2OC)c1=O	14	u	-11%	0%
Fc1ccccc1/C=C/c1ccc2ccccc2n1	-29	16%	11µM*	-2%
Cc1ccc(Cn2c(=N)n(CC(=O)c3ccc([N+](=O)[O-])cc3)c3ccccc32)cc1	-10	9.2µM*	-2%	u
CCC(=O)NC(c1cc(Cl)c2cccnc2c1O)C1CC1 (centres undefined)	-14	8%	13µM*	17%[9.22 µM]
CC(C)(C)OC(=O)N1CCC(C(=O)Nc2ccc(C(=O)NCc3ccccc3)cc2)CC1	3	u	-16%	3%
O=C(N/N=C/c1ccco1)c1cc(-c2ccncc2)nc2ccccc12	13	u	u	16µM*
COc1ccccc1/C=N/NC(=O)CSc1cc(C)nc2ccccc12	-13	13µM*	-14%	u
CS(=O)(=O)c1nc(-c2ccc(Br)cc2)cc(-c2ccccc2)c1C#N	-7	5.8µM*	-5%	3.7µM*
COc1ccccc1CNC(=O)c1ccc2nc3[nH]c4ccccc4c3nc2c1	-15	18µM*	-6%	u
Cc1ccc(C)c(S(=O)(=O)Nc2ccccc2C(=O)Nc2cc(C)on2)c1	-4	u	9%	u
O=C(C1=C(O)C(=O)N(CCc2ccccc2)C1c1cccs1)c1ccco1 (centres undefined)	-8	-2%	-4%	-8%
CCOc1ccc(N(C(=O)OC(C)(C)C)C(=O)c2ccc(O[Si](C)(C)C(C)(C)C)cc2)c(I)c1	1	x	x	x
Cc1cn([C@H]2C[C@H](O)[C@@H](CCC(=O)NCc3ccco3)O2)c(=O)[nH]c1=O	20	1%	-5%	-8%
OCCNc1c2ccccc2nc2c(F)c(F)c(F)c(F)c12	-13	u	-19%	13µM*
Cc1ccc2c(c1)Oc1ccc(NC(=O)CCCl)cc1C(=O)N2	8	u	8.9µM*	u
COc1ccc(C(O)(CCC(C)C)C(CN2CCOCC2)c2ccc(Cl)cc2)cc1 (centres undefined)	-24	u	-1%	u
COc1ccc(COc2cccc3ccc(C)nc23)cc1F	-14	10%	4%	10%
CO/N=C/C(=N\Nc1ccc(C)cc1)C(=O)c1ccc(OC)cc1	-1	2.6µM*	-13%	u
N/C(=N\c1nc2ccccc2o1)NC(=O)c1cccc(Cl)c1	-9	-16%	7%	4.1µM*
Cc1ccc(-n2cc(-c3ccccc3)c3c(=O)[nH]cnc32)cc1	10	23µM*	u	-7%
COc1ccc(CCC(=O)OCC(=O)Nc2sccc2C#N)cc1	-18	-2%	4%	1%
